Laboratory results as given in PubChem BioAssay (Tox21).
Results filed as inconclusive are left out. Where a call stands in place of a potency, no number is given. Activity calls are given as the source filed them. Calls follow the shape of the full dose curve.

system: not listed separately; assay: qHTS assay to identify small molecule agonists of the AP-1 signaling pathway (AID 1159526); conditions: ME-180 (cervical carcinoma) AP-1-bla reporter, beta-lactamase FRET ratio, 5 h; series mostly up to 76.8 µM

Structure (SMILES)	outcome
C#C[C@]1(O)CC[C@H]2[C@@H]3CCC4=Cc5oncc5C[C@]4(C)[C@H]3CC[C@@]21C	inactive
Nc1ncn([C@@H]2O[C@H](CO)[C@@H](O)[C@H]2O)c(=O)n1	inactive
CN(C)c1nc(N(C)C)nc(N(C)C)n1	inactive
CC(C)(C)NC(=O)[C@H]1CC[C@H]2[C@@H]3CC[C@H]4NC(=O)C=C[C@]4(C)[C@H]3CC[C@]12C	inactive
CCCCC(CC)COCC1CO1 (stereo not drawn)	inactive
COC(=O)Nc1nc2ccc(S(=O)c3ccccc3)cc2[nH]1 (stereo not drawn)	inactive
CC(=O)Oc1ccccc1C(=O)Nc1ncc([N+](=O)[O-])s1	inactive
c1cc(-c2ccncc2)ccn1	inactive
OC[C@H]1O[C@@H]2O[C@H]3[C@H](O)[C@@H](O)[C@@H](O[C@H]4[C@H](O)[C@@H](O)[C@@H](O[C@H]5[C@H](O)[C@@H](O)[C@@H](O[C@H]6[C@H](O)[C@@H](O)[C@@H](O[C@H]7[C@H](O)[C@@H](O)[C@@H](O[C@H]8[C@H](O)[C@@H](O)[C@@H](O[C@H]1[C@H](O)[C@H]2O)O[C@@H]8CO)O[C@@H]7CO)O[C@@H]6CO)O[C@@H]5CO)O[C@@H]4CO)O[C@@H]3CO	inactive
NC=O	inactive
c1ccc2cc(Nc3ccc(Nc4ccc5ccccc5c4)cc3)ccc2c1	inactive
COC(C)COC(C)COC(C)CO (stereo not drawn)	inactive
CC(=O)CC/C=C(\C)CCC=C(C)C	inactive
Nc1ncnc2nc[nH]c12	inactive
OCCO	inactive
O=C1OC2(c3cc(Br)c(O)c(Br)c3Oc3c2cc(Br)c(O)c3Br)c2c(Cl)c(Cl)c(Cl)c(Cl)c21	inactive

Structure (SMILES)	outcome
CCCCOCCOCCO	inactive
Cc1c(C(N)=O)cc([N+](=O)[O-])cc1[N+](=O)[O-]	inactive
COc1ccc(C(=O)CC(=O)c2ccc(C(C)(C)C)cc2)cc1	inactive
CCC(C)c1ccccc1O (stereo not drawn)	inactive
Nc1ccccc1N	inactive
CC(=O)C1(C)CC2=C(CCCC2(C)C)CC1C (stereo not drawn)	inactive
Cc1c(OCC(F)(F)F)ccnc1CS(=O)c1nc2ccccc2[nH]1 (stereo not drawn)	inactive
O=C(c1ccccc1)c1ccccc1O	inactive
O=CCCCC=O	inactive
NNc1ccc(C(=O)O)cc1	inactive
O=Cc1ccccc1O	inactive
Cc1cccc(N(C)C(=S)Oc2ccc3ccccc3c2)c1	inactive
Cc1cc2nc3c(=O)[nH]c(=O)nc-3n(C[C@H](O)[C@H](O)[C@H](O)CO)c2cc1C	inactive
COc1cccc2c1C(=O)c1c(O)c3c(c(O)c1C2=O)C[C@@](O)(C(=O)CO)C[C@@H]3O[C@H]1C[C@H](N)[C@H](O)[C@H](C)O1	inactive
CN(C)C(=N)N=C(N)N	inactive
CC(=O)O[C@]1(C(C)=O)CC[C@H]2[C@@H]3C=C(Cl)C4=CC(=O)[C@@H]5C[C@@H]5[C@]4(C)[C@H]3CC[C@@]21C	inactive

target: Retinoic acid receptor RXR-alpha (Homo sapiens) (UniProt P19793); assay: qHTS assay to identify small molecule agonists of the RXR signaling pathway (AID 1159527); conditions: HEK293T RXRa-UAS-bla, beta-lactamase ratio, 16 h; series mostly up to 76.8 µM; also: nearly all actives have a fitted effect of over 35% in size; also: potency is read from the fitted curve at half-maximal effect
Sequence (P19793 whole entry, looked up): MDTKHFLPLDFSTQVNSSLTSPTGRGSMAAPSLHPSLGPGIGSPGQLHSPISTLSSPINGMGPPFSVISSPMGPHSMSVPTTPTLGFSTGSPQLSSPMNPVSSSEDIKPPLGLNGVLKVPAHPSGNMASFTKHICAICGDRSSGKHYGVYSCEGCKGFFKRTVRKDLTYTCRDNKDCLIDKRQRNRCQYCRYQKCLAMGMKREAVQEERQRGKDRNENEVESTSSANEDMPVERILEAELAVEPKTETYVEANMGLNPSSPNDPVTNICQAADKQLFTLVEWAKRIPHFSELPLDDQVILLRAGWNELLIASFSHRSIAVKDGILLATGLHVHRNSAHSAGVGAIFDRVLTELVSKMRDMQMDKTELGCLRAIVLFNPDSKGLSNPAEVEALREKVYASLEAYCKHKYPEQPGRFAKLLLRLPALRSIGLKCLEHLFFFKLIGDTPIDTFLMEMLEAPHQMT
In short: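 Read-out: beta-lactamase FRET ratio (405 nm excitation, 460 and 530 nm emission) after 2 hr substrate loading at room temperature. Cells were RXR-alpha-UAS-bla HEK 293T treated with compounds for 16 hr in 2% charcoal-stripped FBS medium.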

Structure (SMILES)	Potency
CN(C)c1nc(N(C)C)nc(N(C)C)n1	inactive
CN(C)CCN(Cc1cccs1)c1ccccn1	inactive
CCCCC(CC)COCC1CO1 (stereo not drawn)	inactive
COC(=O)Nc1nc2ccc(S(=O)c3ccccc3)cc2[nH]1 (stereo not drawn)	inactive
c1cc(-c2ccncc2)ccn1	inactive
OC[C@H]1O[C@@H]2O[C@H]3[C@H](O)[C@@H](O)[C@@H](O[C@H]4[C@H](O)[C@@H](O)[C@@H](O[C@H]5[C@H](O)[C@@H](O)[C@@H](O[C@H]6[C@H](O)[C@@H](O)[C@@H](O[C@H]7[C@H](O)[C@@H](O)[C@@H](O[C@H]8[C@H](O)[C@@H](O)[C@@H](O[C@H]1[C@H](O)[C@H]2O)O[C@@H]8CO)O[C@@H]7CO)O[C@@H]6CO)O[C@@H]5CO)O[C@@H]4CO)O[C@@H]3CO	inactive
NC=O	inactive
c1ccc2cc(Nc3ccc(Nc4ccc5ccccc5c4)cc3)ccc2c1	inactive
CC(=O)CC/C=C(\C)CCC=C(C)C	inactive
Nc1ncnc2nc[nH]c12	inactive
OCCO	inactive
CCCCOCCOCCO	inactive
Cc1c(C(N)=O)cc([N+](=O)[O-])cc1[N+](=O)[O-]	inactive
COc1ccc(C(=O)CC(=O)c2ccc(C(C)(C)C)cc2)cc1	inactive
CCC(C)c1ccccc1O (stereo not drawn)	inactive
CC(=O)C1(C)CC2=C(CCCC2(C)C)CC1C (stereo not drawn)	inactive
CCCCc1oc2ccccc2c1C(=O)c1cc(I)c(OCCN(CC)CC)c(I)c1	inactive
O=C(c1ccccc1)c1ccccc1O	inactive
O=CCCCC=O	inactive
NNc1ccc(C(=O)O)cc1	49.5 µM (active)
O=Cc1ccccc1O	inactive
